The full list was thinned out, with hits kept by preference.
RmlC RmlD mix: RmlC/RmlD inhibition, mixture screen; 110,000 tested, 0.39% active; RmlC/RmlD coupled enzyme inhibition, 384-well mixture HTS; inhibition, % at 5.5 µM; in the data active = inhibition above about 30%, passing the limit was not always enough; inconclusive = no clear call, values can overlap the other calls
HIV RNase H inh-1: blocks HIV-1 RNase H cleavage of RNA/DNA duplex; inhibition, % at 10 µM; 65,000 tested, 1.9% active; RT-RNase H RNA/DNA duplex cleavage, fluorescence; in the data active = inhibition above about 50%
HIV RNase H inh-2: confirmation of HIV-1 reverse transcriptase RNase H inhibitors; Recombinant RT RNase H, fluorescent RNA/DNA duplex cleavage; shares compounds with HIV RNase H inh-1; inhibition, % at 10 µM; 1,000 tested, 39% active; AID 651; in the data active = inhibition above about 48%; inconclusive = no clear call, values can overlap the other calls
Starred values were filed as active, the others as inactive; ? = inconclusive; · = no result given.

SMILES	RmlC RmlD mix	HIV RNase H inh-1	HIV RNase H inh-2
O=C(O)c1cnc2ccccc2n1	7.9	82.3*	17.0
O=C(c1coc(=O)c(Br)c1)N1CCOCC1	14.8	61.5*	47.6
CCC1(C)Cc2c(sc3c2c(=O)n(C)c2nnc(SCc4ccc5c(c4)OCO5)n32)CO1 (configuration not stated)	6.3	58.0*	75.2*
CC(C)NC(=O)NC(=O)COC(=O)c1ccccc1Oc1ccccc1	-4.8	·	·
COCCNC(=O)CSc1nc2cc(OC)c(OC)cc2c(=O)n1Cc1ccco1	6.0	-19.0	·
CCOc1ccc(C(C)=O)cc1Cn1nc(C(=O)O)c2ccccc2c1=O	2.5	7.0	·
COC(=O)C1=C(C)NC(C)=C(C(=O)OCCN(C)Cc2ccccc2)C1c1cccc([N+](=O)[O-])c1 (configuration not stated)	10.6	·	·
N#Cc1c(NC(=O)CN2CCN(S(=O)(=O)c3ccc4c(c3)OCCO4)CC2)sc2c1CCC2	-12.0	70.0*	77.9*
CCC(C(=O)NC1CCCC1)N(C(=O)Cn1nnc(-c2ccc(C)o2)n1)c1cnc2ccccc2c1 (configuration not stated)	7.3	65.9*	47.4
COc1ccc(-n2nc3cc(C)c(NC(=O)c4cccnc4)cc3n2)cc1	·	-9.0	·
C=CCn1cnc2c(c1=O)c1nc3ccccc3nc1n2-c1ccc(Cl)cc1	·	-1.9	·
Cc1ccccc1OCc1nc(-c2ccc(NC(=O)c3ccc4c(c3)OCO4)cc2)no1	-7.5	74.6*	86.6*
CC(C)(CS(=O)(=O)[O-])NC(=O)CC[N+](C)(C)CCO	-39.6	·	·
CCOc1ccc2oc(-c3ccccc3)c(C(=O)O)c2c1	26.0	-7.5	·
COC(=O)c1nn(-c2ccc3c(c2)OCO3)cc1O	-1.5	·	·
COc1ccccc1CNC(=O)c1cc2c(=O)n(C)c3ccccc3c2n1C	·	88.9*	87.6*
COc1ccc(CC(=O)OCC(=O)NC(=O)NC2CCCCC2)cc1	6.5	-12.7	·
CC(C)CC(=O)Nc1ccccc1Oc1ccccc1	38.8	·	·
O=C1C=C(c2cccc(O)c2)CCC1	11.7	·	·
CCOC(=O)c1c(N)sc2c1CCCC2	0.6	85.4*	-1.4
O=C1CC(NCc2ccncc2)C(=O)N1c1ccc(Cl)cc1 (configuration not stated)	-13.1	-1.2	·
CCCc1cc(=O)oc2cc(C)c(CN3CCCC3)c(O)c12	·	27.3	·
COc1ccc2ccc(=O)oc2c1	-6.7	·	·
CNC(=O)CN(C1CCCCC1)S(=O)(=O)c1ccc(OC)c(Cl)c1	-11.8	-6.2	·
COC(=O)C1=C(C(=O)c2ccccc2)C(c2cccs2)n2nnnc2N1 (configuration not stated)	11.1	-0.9	·
SMILES	RmlC RmlD mix	HIV RNase H inh-1	HIV RNase H inh-2
Cc1ccc(-c2nnn(CC(=O)N(CC(=O)NC3CCCC3)c3cnc4ccccc4c3)n2)o1	-6.8	9.6	·
COc1ccc(Br)cc1C1CC(=O)N2CN(C)CSC2=C1C#N (configuration not stated)	7.7	80.0*	64.4*
Nc1nc(NC(=O)c2cccc(S(=O)(=O)N3CCCCCC3)c2)nc(-c2ccccc2)n1	6.2	66.3*	9.0
COc1ccccc1NC(=O)C1=C(C)NC(SCC(=O)c2ccc(C)cc2)=C(C#N)C1c1ccco1 (configuration not stated)	·	58.9*	39.3
Cc1ccc(-c2cc(C(=O)Nc3cccnc3)c3ccccc3n2)o1	-20.9	68.7*	31.6
CC(=O)Nc1c(C#N)c(C(C)(C)C)cn1C	0.1	-2.3	·
CCOC(=O)c1c(NC(=O)c2cc(C3CC3)on2)sc(C(C)=O)c1C	·	68.0*	50.6
COC(C/C=C\[C@@H](O)COCc1ccccc1)OC	-5.3	·	·
COc1ccc2cc(C(=O)NCc3ccco3)c(=O)oc2c1	13.7	-16.8	·
O=C(NCc1ccc2c(c1)OCO2)c1c(O)c2cccc3c2n(c1=O)CCC3	-1.7	72.4*	10.1
CC1CC(C)CN(C(=O)CSc2nnc(-c3ccc(F)cc3)o2)C1 (configuration not stated)	-6.9	82.0*	-5.1
C=CCn1c(SCC(=O)NC(=O)NCc2ccco2)nc2sc(C)c(C)c2c1=O	-7.6	91.7*	63.5*
CN(C(=O)C1CCOC1)c1nnc(-c2ccccn2)s1 (configuration not stated)	27.5	47.5	·
COc1ccc(-c2cn3cccnc3n2)cc1NC(=O)c1ccc(Br)o1	22.0	-26.7	·
O=C(CSc1nnc(CNC(=O)c2ccccc2F)o1)c1ccccc1	4.5	-14.1	·
CCOC(=O)c1c(NC(=O)c2cc(C3CC3)on2)sc2c1CCCC2	·	84.5*	94.1*
CCN(CC)CCCN1C=C2C(=O)C(C)(OC(=O)C3CCCC3)C(=O)C=C2C=C1c1ccsc1 (configuration not stated)	150.5	·	·
Cc1oc2cc(OCC(=O)O)ccc2c(=O)c1Oc1ccccc1	5.5	-5.8	·
COc1ccc(Br)cc1/C=c1\sc2nc(-c3ccco3)nn2c1=O	4.7	73.2*	?
Cc1cc2nc(-c3ccc(SCC(=O)N4CCOCC4)nc3)[nH]c2cc1C	10.6	6.7	·
Cc1ccc(-c2nc3cc(N)ccc3o2)cc1	·	-10.0	·
COC(=O)C(N)Cc1ccc(O)c(O)c1 (configuration not stated)	21.9	·	·
CC1CC(C)CN(C(=O)CSc2nnc(-c3ccc(Cl)s3)o2)C1 (configuration not stated)	7.5	14.8	·
COc1ccc(OCc2nn3c(-c4ccco4)nnc3s2)cc1	-10.1	-14.9	·
Cc1c(OCC(F)(F)F)ccnc1CS(=O)c1nc2ccccc2[nH]1 (configuration not stated)	5.6	73.9*	32.7
SMILES	RmlC RmlD mix	HIV RNase H inh-1	HIV RNase H inh-2
COCCSc1ccccc1C(=O)Nc1cc(C)on1	-3.0	80.3*	63.5*
Cc1cccc(C)c1NC(=O)CSc1nnc(-c2ccco2)c(-c2ccco2)n1	0.4	·	·
COC(=O)c1ccccc1NC(=O)CSCC(=O)Nc1ccc(F)cc1	5.7	·	·
CC(=NC1CCCCC1)C1=C(O)c2ccccc2C1=O	-3.6	0.0	·
CCn1c2ccccc2c2nnc(SCc3ccccc3)nc21	-2.0	-34.3	·
COc1cc(=O)n(C)c2c(OCC3OC(C)(C)OC3(C)C)cccc12 (configuration not stated)	-11.0	·	·
COC(=O)CON1C(=O)c2ccccc2C1=O	-16.3	·	·
CC1=Nn2c(nc(-c3ccccc3)c2-c2ccccc2)NC(=O)C1Br (configuration not stated)	16.8	·	·
Clc1ccc(C(c2nnnn2C2CCCCC2)N(Cc2cccnc2)Cc2ccco2)cc1 (configuration not stated)	3.7	9.0	·
O=C(CSc1nnnn1-c1ccccc1)Nc1nsc(-c2ccc(Cl)cc2)n1	5.5	65.4*	58.2*
Cc1nnsc1C(=O)Nc1cc(Cl)ccc1Cl	-12.1	·	·
Cc1nn(CCc2nc(-c3ccco3)cs2)c2[nH]c(=O)cc(C(F)(F)F)c12	1.2	87.6*	68.6*
COC(=O)C1=C(C)N=c2s/c(=C3\C(=O)Nc4ccccc43)c(=O)n2C1c1ccccc1 (configuration not stated)	·	89.6*	70.4*
Cc1ccccc1NC(=O)CSc1nnc(-c2ccco2)c(-c2ccco2)n1	-37.1	·	·
CC(C)OC(=O)c1cc2ccccc2[nH]1	-10.0	·	·
COc1ccc(C)cc1NC(=O)COC(=O)C1CC1	1.0	·	·
Nc1cnc(CNc2ccccc2Cl)cn1	6.6	·	·
Cc1cc(C)n2nc(C(=O)NCc3ccccc3)nc2n1	-6.8	·	·
CCc1ccc2[nH]c(=O)c(C(c3nnnn3CC3CCCO3)N3CCCc4ccccc43)cc2c1 (configuration not stated)	6.0	8.4	·
